Columns and labels:
Assay in all cases: DAPPL (digital affinity profiling via proximity ligation, sequencing); 10 mM Tris-HCl pH 7.5, 50 mM NaCl, 1 mM DTT, 4% glycerol, room temperature, 30 min; GST-TFs on glutathione beads, 16-mer random dsDNA library, 0.1% formaldehyde crosslink after washing; high values mean tight binding
FLI1 = molecular target: T1, FLI1 (Homo sapiens, UniProt Q01543 1-452); conditions: protein: recombinant; tags: N-terminal GST; dsDNA, one strand shown
T1 sequence: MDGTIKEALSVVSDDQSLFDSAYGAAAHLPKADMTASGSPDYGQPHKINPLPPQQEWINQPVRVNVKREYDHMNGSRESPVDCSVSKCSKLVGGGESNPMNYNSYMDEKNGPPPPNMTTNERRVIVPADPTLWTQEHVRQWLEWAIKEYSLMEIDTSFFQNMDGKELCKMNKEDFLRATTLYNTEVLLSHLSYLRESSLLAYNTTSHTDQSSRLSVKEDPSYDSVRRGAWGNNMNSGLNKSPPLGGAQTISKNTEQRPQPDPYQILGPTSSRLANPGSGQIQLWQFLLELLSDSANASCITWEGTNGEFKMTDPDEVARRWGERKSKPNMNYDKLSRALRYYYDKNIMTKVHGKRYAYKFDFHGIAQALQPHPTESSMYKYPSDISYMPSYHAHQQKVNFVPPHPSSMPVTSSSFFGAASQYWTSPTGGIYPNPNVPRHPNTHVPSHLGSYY
Procedure, shortened: (§1)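 Binding signal is defined as a hexamer's read frequency for one factor over its frequency for the tag-only sample. To obtain reads, GST-fused human transcription factors were expressed in yeast, captured on glutathione beads, barcoded with DNA and pooled with that sample. Pools met 200 nmole of a 16-mer random double-stranded DNA library in Tris/NaCl/DTT/glycerol buffer for 30 min at room temperature before washing, 0.1% formaldehyde crosslinking, proximity ligation (BsaI/T4 ligase, 1 h, 37 °C), PCR and Illumina NextSeq500 sequencing.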

ELK1 = molecular target: T2, ELK1 (Homo sapiens, UniProt P19419 1-428); conditions: protein: recombinant; tags: N-terminal GST; dsDNA, one strand shown
T2 sequence: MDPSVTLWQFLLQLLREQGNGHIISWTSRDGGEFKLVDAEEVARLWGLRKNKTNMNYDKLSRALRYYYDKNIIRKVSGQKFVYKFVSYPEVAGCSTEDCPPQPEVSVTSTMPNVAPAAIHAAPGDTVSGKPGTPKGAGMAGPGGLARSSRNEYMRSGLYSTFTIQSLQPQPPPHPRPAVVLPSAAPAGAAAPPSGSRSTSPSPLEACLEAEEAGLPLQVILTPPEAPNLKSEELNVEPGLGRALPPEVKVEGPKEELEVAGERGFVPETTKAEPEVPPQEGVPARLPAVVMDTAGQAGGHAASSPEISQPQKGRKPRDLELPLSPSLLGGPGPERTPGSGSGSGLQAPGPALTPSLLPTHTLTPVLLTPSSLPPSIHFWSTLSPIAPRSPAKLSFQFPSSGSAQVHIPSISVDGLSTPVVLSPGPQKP
Procedure, shortened: as §1

GABPA = molecular target: T3, GABPA (Homo sapiens, UniProt Q06546 1-454); conditions: protein: recombinant; tags: N-terminal GST; dsDNA, one strand shown
T3 sequence: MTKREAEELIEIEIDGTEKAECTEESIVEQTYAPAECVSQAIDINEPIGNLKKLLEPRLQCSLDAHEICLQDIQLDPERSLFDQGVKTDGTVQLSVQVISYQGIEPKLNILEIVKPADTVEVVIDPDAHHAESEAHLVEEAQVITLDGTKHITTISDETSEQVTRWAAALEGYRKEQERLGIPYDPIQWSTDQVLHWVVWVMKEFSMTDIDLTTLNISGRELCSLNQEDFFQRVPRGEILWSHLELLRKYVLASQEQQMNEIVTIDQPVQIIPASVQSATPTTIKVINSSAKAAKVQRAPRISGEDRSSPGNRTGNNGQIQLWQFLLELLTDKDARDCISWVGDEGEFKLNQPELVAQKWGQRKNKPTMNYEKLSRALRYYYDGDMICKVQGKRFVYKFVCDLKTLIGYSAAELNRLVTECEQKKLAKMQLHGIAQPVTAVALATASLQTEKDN
Procedure, shortened: as §1

ERG = molecular target: T4, ERG (Homo sapiens, UniProt P11308 1-479); conditions: protein: recombinant; tags: N-terminal GST; dsDNA, one strand shown
T4 sequence: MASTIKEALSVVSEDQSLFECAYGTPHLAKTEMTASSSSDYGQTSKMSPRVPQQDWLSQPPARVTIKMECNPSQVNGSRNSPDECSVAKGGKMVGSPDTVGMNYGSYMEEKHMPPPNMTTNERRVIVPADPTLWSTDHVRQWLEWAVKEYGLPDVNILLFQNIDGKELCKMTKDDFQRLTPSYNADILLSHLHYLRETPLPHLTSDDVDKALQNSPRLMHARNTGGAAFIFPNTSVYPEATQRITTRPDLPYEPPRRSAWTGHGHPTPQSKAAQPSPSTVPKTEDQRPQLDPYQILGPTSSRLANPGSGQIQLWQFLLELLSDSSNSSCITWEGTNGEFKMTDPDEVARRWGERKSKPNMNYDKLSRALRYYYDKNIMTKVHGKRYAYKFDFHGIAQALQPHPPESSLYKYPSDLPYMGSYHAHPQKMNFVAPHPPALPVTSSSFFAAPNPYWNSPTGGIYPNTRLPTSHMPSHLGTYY
Procedure, shortened: as §1

ELF1 = ELF1 (Homo sapiens, UniProt P32519 1-619); conditions: protein: recombinant; tags: N-terminal GST; dsDNA, one strand shown
Chain of ELF1 (P32519 whole entry): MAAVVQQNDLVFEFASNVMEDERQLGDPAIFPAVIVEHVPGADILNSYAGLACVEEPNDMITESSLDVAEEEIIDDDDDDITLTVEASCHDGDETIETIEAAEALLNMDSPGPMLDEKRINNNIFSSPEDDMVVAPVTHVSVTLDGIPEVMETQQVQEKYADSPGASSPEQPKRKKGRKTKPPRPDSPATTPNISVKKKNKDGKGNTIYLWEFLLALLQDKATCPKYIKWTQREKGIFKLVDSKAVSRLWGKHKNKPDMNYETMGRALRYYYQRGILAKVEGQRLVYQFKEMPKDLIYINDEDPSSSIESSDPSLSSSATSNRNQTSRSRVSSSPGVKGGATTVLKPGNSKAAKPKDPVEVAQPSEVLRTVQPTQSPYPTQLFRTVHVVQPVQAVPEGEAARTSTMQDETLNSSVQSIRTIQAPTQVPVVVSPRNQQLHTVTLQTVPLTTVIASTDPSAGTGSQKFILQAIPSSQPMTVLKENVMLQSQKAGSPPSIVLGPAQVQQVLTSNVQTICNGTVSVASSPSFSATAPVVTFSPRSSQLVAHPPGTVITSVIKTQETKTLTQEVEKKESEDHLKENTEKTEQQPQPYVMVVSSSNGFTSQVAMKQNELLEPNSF
Procedure, shortened: as §1

EHF = molecular target: T5, EHF (Homo sapiens, UniProt Q9NZC4 1-300); conditions: protein: recombinant; tags: N-terminal GST; dsDNA, one strand shown
T5 sequence: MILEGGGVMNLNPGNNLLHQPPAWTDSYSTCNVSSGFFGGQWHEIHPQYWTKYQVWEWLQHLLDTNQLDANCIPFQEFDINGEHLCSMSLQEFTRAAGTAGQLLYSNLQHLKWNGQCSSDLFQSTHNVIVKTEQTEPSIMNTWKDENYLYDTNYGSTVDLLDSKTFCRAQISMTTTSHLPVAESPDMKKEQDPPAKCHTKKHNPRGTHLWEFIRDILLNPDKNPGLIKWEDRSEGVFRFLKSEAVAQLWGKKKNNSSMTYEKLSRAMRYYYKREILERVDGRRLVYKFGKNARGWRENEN
Procedure, shortened: as §1

SPI1 = SPI1 (Homo sapiens, UniProt P17947 1-270); conditions: protein: recombinant; tags: N-terminal GST; dsDNA, one strand shown
Procedure, shortened: as §1

SPIB = SPIB (Homo sapiens, UniProt Q01892 1-262); conditions: protein: recombinant; tags: N-terminal GST; dsDNA, one strand shown
Chain of SPIB (Q01892 whole entry): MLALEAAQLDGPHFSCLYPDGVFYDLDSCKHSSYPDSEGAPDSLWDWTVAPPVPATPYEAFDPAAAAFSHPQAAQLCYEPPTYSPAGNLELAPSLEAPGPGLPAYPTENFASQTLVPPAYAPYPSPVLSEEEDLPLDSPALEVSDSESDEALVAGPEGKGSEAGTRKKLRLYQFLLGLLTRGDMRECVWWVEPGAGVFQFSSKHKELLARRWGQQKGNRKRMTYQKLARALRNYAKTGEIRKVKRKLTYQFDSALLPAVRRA
Procedure, shortened: as §1

ELK3 = molecular target: T6, ELK3 (Homo sapiens, UniProt P41970 1-407); conditions: protein: recombinant; tags: N-terminal GST; dsDNA, one strand shown
T6 sequence: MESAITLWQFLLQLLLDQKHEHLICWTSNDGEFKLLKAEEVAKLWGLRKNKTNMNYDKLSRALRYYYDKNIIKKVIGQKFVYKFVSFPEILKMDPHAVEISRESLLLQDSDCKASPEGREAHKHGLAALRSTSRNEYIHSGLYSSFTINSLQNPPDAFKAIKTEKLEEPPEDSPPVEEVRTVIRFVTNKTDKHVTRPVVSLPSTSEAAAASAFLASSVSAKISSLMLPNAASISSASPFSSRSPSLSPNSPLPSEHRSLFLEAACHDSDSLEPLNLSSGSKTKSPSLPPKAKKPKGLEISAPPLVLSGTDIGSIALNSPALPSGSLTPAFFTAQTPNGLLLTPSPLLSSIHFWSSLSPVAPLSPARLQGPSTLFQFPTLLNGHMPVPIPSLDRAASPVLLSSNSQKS
Procedure, shortened: as §1

FEV = molecular target: T7, FEV (Homo sapiens, UniProt Q99581 1-238); conditions: protein: recombinant; tags: N-terminal GST; dsDNA, one strand shown
T7 sequence: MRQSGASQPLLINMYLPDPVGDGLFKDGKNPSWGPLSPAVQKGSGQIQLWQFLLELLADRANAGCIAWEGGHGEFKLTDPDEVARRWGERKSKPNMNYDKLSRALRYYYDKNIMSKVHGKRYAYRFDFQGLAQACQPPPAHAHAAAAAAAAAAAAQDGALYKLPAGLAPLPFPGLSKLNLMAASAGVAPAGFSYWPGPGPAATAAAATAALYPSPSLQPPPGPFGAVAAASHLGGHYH
Procedure, shortened: as §1

ETV5 = ETV5 (Homo sapiens, UniProt P41161 1-510); conditions: protein: recombinant; tags: N-terminal GST; dsDNA, one strand shown
Chain of ETV5 (P41161 whole entry): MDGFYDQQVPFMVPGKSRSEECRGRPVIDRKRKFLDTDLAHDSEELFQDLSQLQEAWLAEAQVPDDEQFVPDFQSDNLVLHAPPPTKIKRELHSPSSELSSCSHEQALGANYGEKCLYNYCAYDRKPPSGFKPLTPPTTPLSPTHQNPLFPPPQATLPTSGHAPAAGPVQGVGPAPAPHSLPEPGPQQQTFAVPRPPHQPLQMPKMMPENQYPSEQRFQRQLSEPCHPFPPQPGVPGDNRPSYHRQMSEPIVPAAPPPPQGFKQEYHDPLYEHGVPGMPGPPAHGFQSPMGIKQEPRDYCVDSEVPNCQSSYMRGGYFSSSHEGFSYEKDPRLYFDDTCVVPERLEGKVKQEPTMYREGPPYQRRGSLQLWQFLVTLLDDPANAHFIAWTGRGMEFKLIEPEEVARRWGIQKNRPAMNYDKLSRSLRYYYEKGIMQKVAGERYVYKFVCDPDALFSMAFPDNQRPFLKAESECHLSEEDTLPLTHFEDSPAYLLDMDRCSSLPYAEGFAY
Procedure, shortened: as §1

HSF1 = HSF1 (Homo sapiens, UniProt Q00613 1-529); conditions: protein: recombinant; tags: N-terminal GST; chain copies: 3; dsDNA, one strand shown
Chain of HSF1 (Q00613 whole entry): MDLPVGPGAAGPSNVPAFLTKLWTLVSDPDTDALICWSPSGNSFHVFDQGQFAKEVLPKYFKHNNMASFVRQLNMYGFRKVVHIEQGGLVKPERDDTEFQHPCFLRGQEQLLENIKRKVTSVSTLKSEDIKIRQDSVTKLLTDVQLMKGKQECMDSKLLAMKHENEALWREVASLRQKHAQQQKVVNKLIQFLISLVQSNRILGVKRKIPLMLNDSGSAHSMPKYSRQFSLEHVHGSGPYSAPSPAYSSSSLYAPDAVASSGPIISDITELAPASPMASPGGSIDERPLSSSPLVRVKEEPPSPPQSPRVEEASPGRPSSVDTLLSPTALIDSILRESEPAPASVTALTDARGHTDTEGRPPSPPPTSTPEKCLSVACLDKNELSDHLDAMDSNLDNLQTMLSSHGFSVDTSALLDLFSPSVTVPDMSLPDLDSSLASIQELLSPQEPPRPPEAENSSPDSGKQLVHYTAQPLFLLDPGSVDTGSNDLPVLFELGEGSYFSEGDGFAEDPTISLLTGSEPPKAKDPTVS
Procedure, shortened: as §1

SPIC = molecular target: T8, SPIC (Homo sapiens, UniProt Q8N5J4 1-248); conditions: protein: recombinant; tags: N-terminal GST; dsDNA, one strand shown
T8 sequence: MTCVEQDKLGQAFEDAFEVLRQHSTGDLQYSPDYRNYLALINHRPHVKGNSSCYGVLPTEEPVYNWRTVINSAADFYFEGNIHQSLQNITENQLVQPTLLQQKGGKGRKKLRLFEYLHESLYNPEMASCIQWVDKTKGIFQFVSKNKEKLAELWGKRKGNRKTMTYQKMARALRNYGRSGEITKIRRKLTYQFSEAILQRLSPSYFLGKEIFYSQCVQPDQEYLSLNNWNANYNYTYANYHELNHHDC
Procedure, shortened: as §1

ELF4 = ELF4 (Homo sapiens, UniProt Q99607 1-663); conditions: protein: recombinant; tags: N-terminal GST; dsDNA, one strand shown
Chain of ELF4 (Q99607 whole entry): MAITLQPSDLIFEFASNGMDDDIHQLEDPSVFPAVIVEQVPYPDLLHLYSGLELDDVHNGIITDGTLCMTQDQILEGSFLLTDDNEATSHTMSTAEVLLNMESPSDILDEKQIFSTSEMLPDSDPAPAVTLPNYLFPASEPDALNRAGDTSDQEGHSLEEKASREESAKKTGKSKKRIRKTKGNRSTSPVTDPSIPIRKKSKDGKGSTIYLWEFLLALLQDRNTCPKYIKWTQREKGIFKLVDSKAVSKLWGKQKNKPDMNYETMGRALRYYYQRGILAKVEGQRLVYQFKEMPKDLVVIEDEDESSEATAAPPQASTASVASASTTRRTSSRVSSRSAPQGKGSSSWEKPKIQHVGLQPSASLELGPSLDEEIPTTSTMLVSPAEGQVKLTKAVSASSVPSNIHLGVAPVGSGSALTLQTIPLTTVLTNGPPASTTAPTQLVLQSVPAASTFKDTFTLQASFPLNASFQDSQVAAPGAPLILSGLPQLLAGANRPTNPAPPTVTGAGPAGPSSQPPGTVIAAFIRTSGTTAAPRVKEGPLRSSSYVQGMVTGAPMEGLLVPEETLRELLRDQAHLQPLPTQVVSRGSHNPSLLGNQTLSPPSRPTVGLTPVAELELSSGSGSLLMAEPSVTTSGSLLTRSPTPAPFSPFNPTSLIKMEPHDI
Procedure, shortened: as §1

ELK4 = molecular target: T9, ELK4 (Homo sapiens, UniProt P28324-2 1-405); conditions: protein: recombinant; tags: N-terminal GST; dsDNA, one strand shown
T9 sequence: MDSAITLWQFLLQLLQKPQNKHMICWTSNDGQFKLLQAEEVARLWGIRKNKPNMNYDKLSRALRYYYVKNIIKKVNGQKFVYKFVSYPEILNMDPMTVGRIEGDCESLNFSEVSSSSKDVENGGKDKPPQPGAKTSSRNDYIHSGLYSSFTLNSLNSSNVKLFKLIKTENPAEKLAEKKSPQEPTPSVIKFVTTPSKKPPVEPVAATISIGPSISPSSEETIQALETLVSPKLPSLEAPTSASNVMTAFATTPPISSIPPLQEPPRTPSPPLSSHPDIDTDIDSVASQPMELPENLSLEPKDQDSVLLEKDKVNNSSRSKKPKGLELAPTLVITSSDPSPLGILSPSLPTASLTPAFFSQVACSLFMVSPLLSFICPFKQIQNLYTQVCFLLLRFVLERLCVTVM
Procedure, shortened: as §1

ETV2 = molecular target: T10, ETV2 (Homo sapiens, UniProt O00321 1-342); conditions: protein: recombinant; tags: N-terminal GST; dsDNA, one strand shown
T10 sequence: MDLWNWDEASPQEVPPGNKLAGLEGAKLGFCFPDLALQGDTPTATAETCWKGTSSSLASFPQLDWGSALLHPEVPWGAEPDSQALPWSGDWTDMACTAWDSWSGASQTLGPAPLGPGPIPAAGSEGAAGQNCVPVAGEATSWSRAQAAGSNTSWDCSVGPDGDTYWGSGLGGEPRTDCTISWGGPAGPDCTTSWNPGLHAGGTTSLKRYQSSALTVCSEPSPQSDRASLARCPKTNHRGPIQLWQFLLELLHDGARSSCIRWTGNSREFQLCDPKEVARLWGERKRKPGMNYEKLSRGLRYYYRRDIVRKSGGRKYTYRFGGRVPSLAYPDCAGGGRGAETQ
Procedure, shortened: as §1

ELF3 = molecular target: T11, ELF3 (Homo sapiens, UniProt P78545 1-371); conditions: protein: recombinant; tags: N-terminal GST; dsDNA, one strand shown
T11 sequence: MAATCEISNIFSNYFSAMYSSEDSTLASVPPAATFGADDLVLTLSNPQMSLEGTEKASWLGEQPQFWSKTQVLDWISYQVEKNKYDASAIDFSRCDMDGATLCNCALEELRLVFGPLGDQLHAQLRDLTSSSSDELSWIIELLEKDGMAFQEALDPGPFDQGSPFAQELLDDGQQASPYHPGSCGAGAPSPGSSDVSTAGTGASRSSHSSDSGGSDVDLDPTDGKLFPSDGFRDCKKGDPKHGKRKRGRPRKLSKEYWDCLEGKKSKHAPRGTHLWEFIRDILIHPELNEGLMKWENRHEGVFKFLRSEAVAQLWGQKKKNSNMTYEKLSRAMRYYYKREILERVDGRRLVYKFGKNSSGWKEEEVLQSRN
Procedure, shortened: as §1

CRX = CRX (Homo sapiens, UniProt O43186 1-299); conditions: protein: recombinant; tags: N-terminal GST; dsDNA, one strand shown
Chain of CRX (O43186 whole entry): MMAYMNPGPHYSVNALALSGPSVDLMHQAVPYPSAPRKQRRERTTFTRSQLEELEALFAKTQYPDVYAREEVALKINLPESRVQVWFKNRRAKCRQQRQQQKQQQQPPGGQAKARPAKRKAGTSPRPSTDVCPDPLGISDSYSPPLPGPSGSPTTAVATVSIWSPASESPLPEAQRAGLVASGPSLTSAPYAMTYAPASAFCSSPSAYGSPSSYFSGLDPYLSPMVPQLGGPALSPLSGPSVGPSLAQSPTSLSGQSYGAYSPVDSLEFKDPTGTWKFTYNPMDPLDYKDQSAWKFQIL
Procedure, shortened: as §1

ETV1 = ETV1 (Homo sapiens, UniProt P50549 1-477); conditions: protein: recombinant; tags: N-terminal GST; dsDNA, one strand shown
Chain of ETV1 (P50549 whole entry): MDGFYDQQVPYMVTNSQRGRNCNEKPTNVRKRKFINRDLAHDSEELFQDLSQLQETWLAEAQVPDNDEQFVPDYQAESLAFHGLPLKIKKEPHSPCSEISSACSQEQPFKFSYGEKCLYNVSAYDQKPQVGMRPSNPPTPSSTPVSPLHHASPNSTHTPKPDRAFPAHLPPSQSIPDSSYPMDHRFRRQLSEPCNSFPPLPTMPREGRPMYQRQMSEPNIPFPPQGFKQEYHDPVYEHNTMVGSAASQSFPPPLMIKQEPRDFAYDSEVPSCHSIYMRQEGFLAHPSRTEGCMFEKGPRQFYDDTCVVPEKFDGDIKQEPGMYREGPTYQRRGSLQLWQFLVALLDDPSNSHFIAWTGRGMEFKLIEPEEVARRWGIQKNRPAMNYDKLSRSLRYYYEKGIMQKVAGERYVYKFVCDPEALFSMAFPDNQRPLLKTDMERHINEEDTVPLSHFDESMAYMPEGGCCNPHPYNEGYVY
Procedure, shortened: as §1

With TTCCTT the binding signal (FLI1) was 1.88 fold enrichment (6-mer frequency, TF over GST control), the binding signal (ELK1) was 1.79 fold enrichment (6-mer frequency, TF over GST control) and the binding signal (GABPA) was 1.84 fold enrichment (6-mer frequency, TF over GST control). The binding signal (ERG) was 2.11 fold enrichment (6-mer frequency, TF over GST control), the binding signal (ELF1) was 1.96 fold enrichment (6-mer frequency, TF over GST control) and the binding signal (EHF) was 2.02 fold enrichment (6-mer frequency, TF over GST control). The binding signal (SPI1) was 2.25 fold enrichment (6-mer frequency, TF over GST control), the binding signal (SPIB) was 2.01 fold enrichment (6-mer frequency, TF over GST control) and the binding signal (ELK3) was 2.09 fold enrichment (6-mer frequency, TF over GST control). For the same sequence, the binding signal (FEV) was 1.76 fold enrichment (6-mer frequency, TF over GST control), the binding signal (ETV5) was 2 fold enrichment (6-mer frequency, TF over GST control) and the binding signal (HSF1) was 1.61 fold enrichment (6-mer frequency, TF over GST control). The binding signal (SPIC) was 1.99 fold enrichment (6-mer frequency, TF over GST control), the binding signal (ELF4) was 1.79 fold enrichment (6-mer frequency, TF over GST control) and the binding signal (ELK4) was 1.75 fold enrichment (6-mer frequency, TF over GST control). The binding signal (ETV2) was 1.79 fold enrichment (6-mer frequency, TF over GST control), the binding signal (ELF3) was 1.76 fold enrichment (6-mer frequency, TF over GST control) and the binding signal (CRX) was 1.33 fold enrichment (6-mer frequency, TF over GST control). The binding signal (ETV1) was 2.04 fold enrichment (6-mer frequency, TF over GST control).
